Unmarked numbers belong to inactive results.
Test system: Vero E6 infected with SARS-CoV-2
Assay: inhibition of SARS-CoV-2 cytopathic effect; higher = more antiviral protection, active = above 15
Settings: 48 h

Compound | inhibition of SARS-CoV-2 cytopathic effect (1 nM) [%] | inhibition of SARS-CoV-2 cytopathic effect (8.33 nM) [%] | inhibition of SARS-CoV-2 cytopathic effect (100 nM) [%] | inhibition of SARS-CoV-2 cytopathic effect (833.33 nM) [%] | inhibition of SARS-CoV-2 cytopathic effect (10000 nM)
O=C(Cn1ccnc1[N+](=O)[O-])NCc1ccccc1 [benznidazole] | -0.15 | -0.69 | -2.08 | -0.42 | 0.58%
CN1CCC(=C2c3ccccc3CC(=O)c3sccc32)CC1 [ketotifen] | 1.19 | 4.8 | 2.53 | 1.27 | -3.64%
Oc1ccc2c3c1O[C@H]1c4oc5ccccc5c4C[C@@]4(O)[C@@H](C2)N(CC2CC2)CC[C@]314 [naltriben] | 0.92 | -0.89 | 0.12 | -0.45 | -2.94%
CCC(=O)NCC[C@@H]1CCc2ccc3c(c21)CCO3 [ramelteon] | 0.77 | -0.74 | -1.05 | 0.28 | -10.8%
CCCCCCCCCCCCCC[C@@H](O)[C@@H](O)[C@@H](N)CO [phytosphingosine] | -6.1 | -0.27 | -1.1 | -3.05 | -6.04%
O=C(NN1C(=O)[C@@H]2[C@@H]3C=C[C@@H]([C@H]4C[C@@H]34)[C@@H]2C1=O)c1ccc(C(F)(F)F)cc1 [tecovirimat] | 1.41 | 2.44 | 2.71 | 0.04 | -0.46%
O=C(NCC(=O)N1CCCC1)Nc1ccc2cnccc2c1 | -2.26 | 0.25 | 0.13 | 1 | -1.4%
CC(C)N(CCCCOCC(=O)NS(C)(=O)=O)c1cnc(-c2ccccc2)c(-c2ccccc2)n1 [selexipag] | -0.52 | -1.02 | -0.43 | -0.43 | -1.53%
Fc1ccc2c(CCNCc3cccc(OCC(F)(F)C(F)F)c3)c[nH]c2c1 [idalopirdine] | 2.26 | 0.96 | 0.82 | -0.82 | -3.37%
N#Cc1c(-c2ccccc2)cc(-c2cc(Br)ccc2O)[nH]c1=O | 0.98 | 2.69 | 3 | 2.87 | 3.55%
NC(=O)c1ncn([C@@H]2O[C@H](CO)[C@@H](O)[C@H]2O)n1 [ribavirin] | -5.15 | -3.9 | -6.04 | -0.66 | 4.23%
CCOC(=O)NNc1ccc(N(CC)CC(C)O)nn1 (stereo not given) [cadralazine] | -0.85 | -0.3 | -1.93 | -1.81 | 0.1%
Cn1c(N2CCCCS2(=O)=O)nc(C(=O)NCc2ccc(F)cc2)c(O)c1=O | -0.4 | -1.76 | -4.2 | -0.06 | -1.72%
NC(=O)NC(=O)Cc1ccccc1 [phenacemide] | -1.41 | 0.22 | -0.3 | 0.89 | 0.35%
COc1cc(OC)cc(N(CCNC(C)C)c2ccc3ncc(-c4cnn(C)c4)nc3c2)c1 [erdafitinib] | 1.71 | -0.38 | 0.68 | -1.43 | 11.7%
C=C1C(=O)[C@]23[C@H](O)[C@H]1CC[C@H]2[C@@]12CO[C@]3(O)[C@@H](O)[C@@H]1C(C)(C)CC[C@@H]2O [Oridonin (Isodonol)] | -0.74 | 1.14 | 0.8 | 3.78 | 43.5% (active)
C[C@@H]1O[C@@H](O[C@@H]2[C@@H](O)[C@H](OCCc3ccc(O)c(O)c3)O[C@H](CO)[C@H]2OC(=O)/C=C/c2ccc(O)c(O)c2)[C@H](O)[C@H](O)[C@H]1O [verbascoside] | -0.06 | -0.95 | 0.7 | -1.19 | -1.48%
Cc1ccc(S(=O)(=O)NCl)cc1 [chloramine-T] | 1.46 | 3.35 | 1.32 | 0.02 | -5.13%

— the supplement of paper PMC13380429
